Calls of active or inactive are those of the source.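 How the source made its calls: active means blocks over 70% of labeled estradiol binding at 10 µM, or over a set limit at 100 nM; inactive means the rest.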

Usually inhibition stands for the change of the read-out against control, counted positive when it falls.

Estrogen receptor beta (Homo sapiens), sequence (Q92731 whole entry, looked up): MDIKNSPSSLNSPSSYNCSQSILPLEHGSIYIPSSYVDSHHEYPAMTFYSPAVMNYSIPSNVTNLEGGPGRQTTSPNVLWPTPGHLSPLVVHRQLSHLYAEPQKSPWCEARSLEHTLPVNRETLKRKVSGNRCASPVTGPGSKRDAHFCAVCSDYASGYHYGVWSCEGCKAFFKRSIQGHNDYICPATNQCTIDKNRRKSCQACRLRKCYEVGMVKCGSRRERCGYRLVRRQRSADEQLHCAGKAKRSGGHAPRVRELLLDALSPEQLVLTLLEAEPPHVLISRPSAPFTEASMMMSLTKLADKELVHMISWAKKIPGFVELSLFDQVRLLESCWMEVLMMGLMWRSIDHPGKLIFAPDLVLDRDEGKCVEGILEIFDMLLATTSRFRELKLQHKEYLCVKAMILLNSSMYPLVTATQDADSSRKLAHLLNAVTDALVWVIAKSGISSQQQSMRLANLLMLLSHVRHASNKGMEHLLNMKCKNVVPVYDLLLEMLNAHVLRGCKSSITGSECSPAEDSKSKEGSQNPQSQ

One experiment concerns the target Estrogen receptor beta (Homo sapiens) (UniProt Q92731). In words: displacement of fluorescent estrogen from ERbeta – cell-based, Cos7 ERbeta-GFP, flow cytometry, primary screen (AID 1210).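 Further: 0% = DMSO vehicle wells and 100% = complete loss of labeled estradiol signal.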 The following applies: fluorescent estrogen binding, at 10 µM, stronger effect = higher value. Background: A flow cytometer gives signals particle by particle.
`COc1ccc2[nH]cc(CCN=C(N)N)c2c1`: the inhibition is 16% (inactive).

As to `COc1ccc(C2(CN)CCCC2)cc1OC`, the inhibition was 8% (inactive). Consider `CCOc1ccccc1N1C(=O)NC(=O)C(CCc2ccncc2)(CCc2ccncc2)C1=O`, for which the inhibition was 41% (inactive). In the case of `CCNCC1(c2ccc(OC)c(OC)c2)CCCC1`, the inhibition is 14% (inactive). For `CC(=O)c1ccc2c(c1)C1C(Cl)C(Sc3ccccc3[N+](=O)[O-])CC1C(c1ccccc1)N2` (stereo not given), the inhibition is 33% (inactive).

Regarding `O=C(O)c1cccc2c1NC(c1cccc([N+](=O)[O-])c1)C1CC(Sc3ccccc3[N+](=O)[O-])C(Cl)C21` (stereo not given), the inhibition is 67% (inactive).

The experiment is the same for the next values; noted with them: fluorescent estrogen binding, ligand binding inhibition, at 0.1 µM, stronger effect = higher value.
Turning to `O=C(O)c1ccc2c(c1)C1C(Cl)C(Sc3ccccc3[N+](=O)[O-])CC1C(c1cccc([N+](=O)[O-])c1)N2` (stereo not given), the inhibition was 6%. Still for that read-out and setting: the value for `COc1ccc(Cn2c(N)c(C(=O)NCc3ccco3)c3nc4ccccc4nc32)cc1` was 13%; that for `CC(=O)c1ccc2c(c1)C1C(Cl)C(Sc3ccccc3[N+](=O)[O-])CC1C(c1ccccc1[N+](=O)[O-])N2` (stereo not given) was 6%. In turn, `Cc1ccc(S(=O)(=O)Cc2ccc(C(=O)N3CCC4(CC3)OCCO4)o2)cc1` registered an inhibition of 7%. As for `NC(=O)c1ccc(N=Nc2c(O)[nH]c(=O)[nH]c2=O)cc1`, the inhibition is 17%. Consider `C[C@H]1CCC[C@@H](O)CCC/C=C/c2cc(O)cc(O)c2C(=O)O1`, for which the inhibition came to 62%. `CCOc1ccccc1N1C(=O)NC(=O)C(CCc2ccncc2)(CCc2ccncc2)C1=O` displayed an inhibition of 35%.

For the compound `CC(=O)c1ccc2c(c1)C1C(Cl)C(Sc3ccccc3[N+](=O)[O-])CC1C(c1ccccc1)N2` (stereo not given), the inhibition was 22%. Regarding `O=C(O)c1cccc2c1NC(c1cccc([N+](=O)[O-])c1)C1CC(Sc3ccccc3[N+](=O)[O-])C(Cl)C21` (stereo not given), the inhibition was 11%.

The values above are taken from PubChem BioAssay AID1210 (NMMLSC, 2008).
